Reference: PubChem BioAssay AID504411 (The Scripps Research Institute Molecular Screening Center, 2011)
Among all 340,000 compounds or so, about 200 (0.059%) were called active. No stated cut-off is given here; in the data, active means inhibition above about 34%; inactive means the rest. What follows is part of a selection rich in actives, with near analogues and random picks from the rest.

Molecular target: Diacylglycerol lipase-beta (Homo sapiens) (UniProt Q8NCG7)
Assay: inhibition of human DAGLB hydrolase activity – biochemical, fluorescence, HTS, primary screen (AID 504411);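 further: 0% = enzyme with vehicle and 100% = wells lacking enzyme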
Details: HEK293T DAGLB membrane lysate, EnzChek fluorogenic substrate; at 5.17 µM; hits give high values

Chain of Diacylglycerol lipase-beta (Homo sapiens) (Q8NCG7 whole entry, looked up): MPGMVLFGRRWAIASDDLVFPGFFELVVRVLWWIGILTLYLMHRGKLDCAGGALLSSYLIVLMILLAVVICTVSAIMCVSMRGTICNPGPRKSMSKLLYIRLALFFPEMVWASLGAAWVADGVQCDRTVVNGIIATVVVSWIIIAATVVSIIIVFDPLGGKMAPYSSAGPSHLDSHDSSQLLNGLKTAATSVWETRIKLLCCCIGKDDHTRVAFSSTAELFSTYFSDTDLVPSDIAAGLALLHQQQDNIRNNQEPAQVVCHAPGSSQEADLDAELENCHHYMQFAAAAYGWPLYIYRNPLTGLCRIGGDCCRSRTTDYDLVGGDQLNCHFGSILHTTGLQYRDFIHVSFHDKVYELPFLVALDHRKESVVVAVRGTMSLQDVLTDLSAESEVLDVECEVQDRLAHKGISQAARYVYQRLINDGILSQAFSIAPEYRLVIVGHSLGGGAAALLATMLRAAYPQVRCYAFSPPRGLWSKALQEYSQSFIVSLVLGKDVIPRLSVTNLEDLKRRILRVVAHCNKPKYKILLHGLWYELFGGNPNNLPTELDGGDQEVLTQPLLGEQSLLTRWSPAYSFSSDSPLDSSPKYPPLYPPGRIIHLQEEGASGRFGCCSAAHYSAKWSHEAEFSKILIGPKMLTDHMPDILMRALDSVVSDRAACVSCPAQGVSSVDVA

inhibition, inactive:
O=c1c2ccccc2nc2n1C(CSCc1cccc(C(F)(F)F)c1)CS2 (stereo not drawn) -3.32%
Cc1cc(F)ccc1S(=O)(=O)Nc1ncnc2scc(-c3ccc(F)cc3)c12 11%
CC(=O)c1nn(-c2cccc(Br)c2)cc1C(=O)c1cccc2ccccc12 -10.7%
COc1ccc(OC)c(NC(=O)c2cccc(S(=O)(=O)N3CCN(C(C)=O)CC3)c2)c1 -0.51%
COc1ccc(C2=NS(=O)(=O)N(C)C(C(=O)NC(C)c3ccccc3)=C2)cc1 (stereo not drawn) -1.27%
O=C(c1cccs1)N1CCCC(c2nc(-c3ccc(F)cc3)no2)C1 (stereo not drawn) -7.27%
CC(Sc1nncn1C)C(=O)Nc1cc(C(F)(F)F)ccc1N1CCOCC1 (stereo not drawn) 0.9%
COC(=O)C(=Nc1ccccc1)/C(C(=O)C(=O)N(C)c1ccccc1)=C(\O)c1ccc(Cl)cc1 4.54%
COc1ccc(/C=C/CN2CCN(Cc3ccc(C)cc3)C(CCO)C2)cc1 (stereo not drawn) -2.8%
COc1ccc(S(=O)(=O)Nc2ccccc2C(=O)N2CCCC2)cc1C 0.86%
Cc1ccc(S(=O)(=O)N/N=C(\c2ccccc2)C2CC2)cc1 0.32%
CN(C(=O)CSc1nnc(C2CC2)n1C)C1CCCc2ccccc21 (stereo not drawn) 1.81%
O=C(c1ccc(=O)[nH]c1)N(Cc1ccco1)C1(C(=O)NC2CCCCC2)CCCCC1 -1.49%
c1ccc2c(c1)OCCOCCOCCO2 0.06%
COc1ccc(-c2nc(N)sc2C2(O)C(=O)Nc3c(Br)cc(F)cc32)cc1OC (stereo not drawn) -0.83%
CCOc1ccc(Br)cc1S(=O)(=O)Nc1cccc(S(=O)(=O)N(CC)CC)c1 -0.11%
CN1CCC(=NNC(=O)CN(c2cccc(Cl)c2)S(C)(=O)=O)CC1 -3.34%
CCCC(O)(c1ccccc1)C(c1ccccc1)c1ccccn1 (stereo not drawn) -1.16%
CC(=O)Nc1ccc(/C(C)=N/NC(=O)CN(c2ccccc2Br)S(C)(=O)=O)cc1 1.17%
CCN(CC(=O)Nc1ccc(NC(C)=O)cc1)C(=O)CSC(=S)N1CCCC1 -0.87%
Cc1ccc(Cc2c(-c3ccccc3)nc3ccc(Cl)cn23)cc1 -5.98%
COc1ccc(-c2cc(C(F)(F)F)nc(S(C)(=O)=O)n2)cc1OC -5.4%
CCCCCCn1c(=O)n2n(c1=O)C[C@]1(OC(=O)NCc3ccc(OC)c(OC)c3)CN(S(=O)(=O)c3ccc(C)cc3)C[C@]1(O)C2 1.56%
Cc1ccc(-c2cc(C(F)(F)F)n3ncc(C(=O)N4CCCCC4c4cccnc4)c3n2)cc1 (stereo not drawn) 0.87%
CCOC(=O)C1CN(S(=O)(=O)c2ccc(F)cc2)C1 -3.17%
Cc1cccc2[nH]c(CN(C)C(=O)C3CCC(=O)N(CCc4ccccc4)C3)nc12 (stereo not drawn) 1.57%
C=CCn1nc(-c2ccccc2)c2c(C)onc2c1=O -0.48%
CSCCC(=O)N1CCCC(CNC(=O)c2ccccc2Cl)C1 (stereo not drawn) -3.33%
